Reference: PubChem BioAssay AID1776 (NMMLSC, 2009)
The campaign covered roughly 190,000 compounds. About 490 (0.26%) were called active. This is one part of a sample in which actives are shown more often than they occur. Unmarked numbers belong to inactive results. No stated cut-off is given here; in the data, active means fluorescence above about 89; inactive means the rest.

test: compound fluorescence on glutathione beads, profiling panel, artefact control, biophysical, 488/530 nm, flow cytometry (AID 1776); conditions: GSH beads flow cytometry, compound fluorescence 488/530 nm; at 10 µM; hits give high values;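 further: glutathione beads carrying GST-tagged Bcl family fusion proteins plus one bare bead set; values are compound well signal with DMSO vehicle wells as background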

SMILES | fluorescence (KMESF)
S=c1[nH]ccn1-c1ccc(Cl)cc1 | 11
Cc1nc2ccccc2nc(=O)c1NNc1ccc([N+](=O)[O-])cc1 | 20
COc1ccc(S(=O)(=O)N2CN(CCc3ccc(OC)c(OC)c3)c3nc4ccccc4nc32)cc1 | 15
COc1ccc(/C=C2/SC(=O)N(CCCCCC(=O)Nc3ccccc3C(=O)O)C2=S)cc1 | 9
O=C(CSc1nnnn1-c1ccc(O)cc1)N1N=C(c2ccc3ccccc3c2)CC1c1ccccc1 (stereo unspecified) | 16
C/C(=N/NC(=S)Nc1ccccc1)c1ccc2c(c1)OCO2 | 5
Cc1c(Cl)cccc1NC(=O)CC1SC(=NCC2CCCO2)NC1=O (stereo unspecified) | 20
CC(C)C1C2=C(CC(C)(C)CC2=O)ON1c1ccccc1 (stereo unspecified) | 52
CCOC(=O)c1sc(NC(=O)CSc2nc3c(c(=O)n2-c2ccccc2)SCC3)c(C(=O)OCC)c1C | 16
Cc1ccc(NS(=O)(=O)c2ccc(C)c(NC(=O)COc3ccc4ccccc4c3)c2)c(C)c1 | 15
Cc1cccc(-n2cc(CN3CCN(C(=O)c4ncn[nH]4)CC3)c(-c3cccc(F)c3)n2)c1 | 12
COC(=O)Cc1c(O)ccn(Cc2cccc(C(F)(F)F)c2)c1=O | 11
O=c1[nH]c(-c2ccccc2)c(-c2ccccc2)[nH]1 | 20
O=C(COc1ccc([N+](=O)[O-])cc1)Nc1ccc(N2CCCC2)cc1 | 9
COc1ccccc1OCCC(=O)OCC(=O)NCc1ccccc1 | 16
CC1CCCCC1NC(=O)CN1CCC(O)(c2ccc3c(c2)OCO3)CC1 (stereo unspecified) | 15
CC(C)N1CCC(=NNc2ccc([N+](=O)[O-])cc2S(=O)(=O)N2CCOCC2)CC1 | 18
CC(C)(C)NC(=O)CN(C(=O)c1csnn1)c1ccccc1-c1ccccc1 | 14
C#CCCCc1nc2ccccc2c(=O)n1N | 11
CCOc1ccccc1/C=N/NC(=O)CNC(=O)COc1ccccc1 | 13
CCc1ccc(CN2C(=O)c3ccccc3C2C(=O)NCC2CCCO2)cc1 (stereo unspecified) | 14
Cc1ccccc1CC1(CO)CCCN(Cc2ccc3c(c2)OCCO3)C1 (stereo unspecified) | 18
CCOC(=O)C1=C(C)NC(=O)NC1c1ccccc1 (stereo unspecified) | 17
CN(C)c1ccnc2sc(C(=O)c3ccccc3)c(N)c12 | 7
COc1ccccc1N(C)S(=O)(=O)c1ccc(Cl)c(C(=O)N2CCC(C(N)=O)CC2)c1 | 11

SMILES | fluorescence (KMESF)
O=C(O)Cc1ccc(-c2ccccc2)cc1 | 21
CCCC(CCC(=O)OC)(C(=O)OCC)c1csc(N)n1 (stereo unspecified) | 262 (active)
CCc1cccc(CC)c1NC(=O)COc1ccccc1C(=O)c1cc(C#N)c(=O)n(C2CCCCC2)c1 | 18
CCOc1ccc(NC(=O)NNC(=O)c2ccc(Cl)cc2Cl)cc1 | 21
CCOC(=O)Cc1csc(NC(=O)C(C)(C)C)n1 | 28
S=C(Nc1cccc(Br)c1)N1CCn2cccc2C1c1cccnc1 (stereo unspecified) | 15
O=C(N/N=C/c1ccccn1)C12CC3CC(CC(C3)C1)C2 | 10
O=C(c1ccc(OC2CCN(C(=O)c3cccnc3)CC2)cc1)N1CCCCCC1 | 11
Cc1ccc(C)c(-n2nnnc2SCC(=O)c2c(N)n(C)c(=O)n(C)c2=O)c1 | 179 (active)
CCCOCC(O)CC(CC)C(=O)NNC(=S)Nc1ccccc1 (stereo unspecified) | 13
CCCCCc1nnc(NC(=O)c2ccc(=O)n(C)n2)s1 | 16
OCCC#Cc1ccc(CN2CCN(Cc3ccsc3)C(CCO)C2)cc1 (stereo unspecified) | 10
Cc1cc([N+](=O)[O-])ccc1NC(=O)c1ccc(NC(=O)C(C)C)cc1 | 17
CCOC(=O)C1=C(C)NC(SC)=NC1c1ccccc1 (stereo unspecified) | 34
CNC(=O)CSc1nnnn1-c1ccc(C)cc1C | 23
O=C1/C(=C\c2ccsc2)NC(=S)N1c1ccccc1 | 11
Nc1nc(SCC(=O)NN(c2ccccc2)c2ccccc2)n[nH]1 | 7
CCCCN(C)CCNC(=O)CSCc1ccc(C)cc1 | 25
CC(C)c1nc(CNC(=O)CC2C(=O)NCCN2Cc2ccoc2)cs1 (stereo unspecified) | 15
CCOC(=O)Cc1csc(NC(=O)Nc2ccccc2)n1 | 13
O=C(/C=C\c1ccc2c(c1)OCO2)NC1(C(=O)Nc2ccc3c(c2)OCCO3)CCCCC1 | 7
CC1=C(C)CC(C(=O)NNC(=O)c2csc3c2CCC(C(C)(C)C)C3)C(C(=O)O)C1 (stereo unspecified) | 10
CCO/C=C1\C(=O)N(c2ccc(OCC)cc2)C(=O)c2ccccc21 | 14
CN(C)CC(C)(C)CNC(=O)c1cc(Br)cc(Br)c1O | 12
Cc1cc(=O)[nH]c(SCc2cccc(F)c2)n1 | 31

SMILES | fluorescence (KMESF)
O=C(CC12CC3CC(CC(C3)C1)C2)NCc1ccco1 | 15
COc1ccc(CN2C(=O)CC(Cc3ccc(C)cc3)C2=O)cc1OC (stereo unspecified) | 10
Cc1cc(=O)[nH]c(SCc2cc(Cl)ccc2OC(F)F)n1 | 270 (active)
Cc1cc(NS(=O)(=O)c2ccc(NC(=S)NC(=O)c3ccc(F)cc3Cl)cc2)no1 | 12
COC(=O)c1ccc(-c2noc(CN(Cc3ccccn3)CC3CCCO3)n2)cc1 (stereo unspecified) | 18
CN1CCC(OC(=O)COc2ccc(Cl)cc2Cl)CC1 | 13
C=CCNC(=S)NNC(=O)COc1c(Cl)cc(Cl)cc1Cl | 12
COc1ccc(/C=N/OCC(=O)N(Cc2ccccc2)c2ccccc2C(=O)O)cc1 | 6
O=C(Cc1ccc(-c2ccccc2)cc1)NC(c1ccccc1)c1ccccc1 | 10
CC1(C)CC(=O)C(N=Nc2ccc(S(=O)(=O)N3CCCCCC3)cc2)=C(O)C1 | 11
CCCCN(C(=O)/C=C/c1ccco1)c1c(N)n(CC(C)C)c(=O)[nH]c1=O | 9
COc1cccc(OC)c1C(=O)NC(=S)NCc1ccco1 | 10
Cc1nn(-c2ccc([N+](=O)[O-])cc2)c(N)c1-c1ccccc1 | 8
COC(=O)C1=C(C)N(C)C(=S)NC1c1ccccc1 (stereo unspecified) | 13
O=C(COC(=O)c1ccc(Cl)nc1)NCc1cccs1 | 24
COc1ccccc1-c1noc(CSc2nc(C)cc(=O)[nH]2)n1 | 20
Cc1ccccc1-n1nnnc1SCCCC(=O)c1ccc(F)cc1 | 11
Cn1nccc1CNC(=O)c1ccnn1C | 9
O=c1c2c(nc3n1CCCCC3)sc1c(O)cccc12 | 8
CNc1ccc(NC(C)=O)cc1[N+](=O)[O-] | 13
Cc1ccc(C(=O)NC(C)c2ccccc2)cc1Br (stereo unspecified) | 15
Cc1cc(NC(=O)CN2C(=O)NC(CCc3ccccc3)C2=O)no1 (stereo unspecified) | 13
CCCCCC(=O)Nc1ccc(S(=O)(=O)Nc2ccc(Cl)nn2)cc1 | 11
CC1(C)CC(=O)NC=C(c2ccccc2)C1 | 272 (active)
COc1ccc(CCNC(=O)CCn2c(=O)c3ccccc3n(CC(=O)NCC3CCCO3)c2=O)cc1OC (stereo unspecified) | 70

SMILES | fluorescence (KMESF)
COc1cc(OC)cc(-c2nc3ccccc3c(=O)n2NC(=O)c2cccnc2Cl)c1 | 10
COc1ccccc1OCCC(=O)OCC(=O)NC(=O)NC(C)(C)C | 260 (active)
CCCc1c(C)nc2c(Br)cccc2c1Cl | 17
CCOC(=O)C1=C(C)NC(C)=C(C(=O)OCC)C1c1ccccn1 | 252 (active)
O=C(CC1Nc2ccccc2NC1=O)Nc1ccccc1NC(=O)CC1Nc2ccccc2NC1=O (stereo unspecified) | 13
COc1ccc(NC(=O)Cn2c(=O)n(Cc3ccco3)c(=O)c3ccccc32)cc1 | 17
Cc1cccc(Oc2c([N+](=O)[O-])c(=O)n(C)c3ccccc23)c1 | 55
CNc1nc2c(C)cccn2c(=O)c1C=Nc1ccc(OC)cc1 | 19
CN(c1ccccc1)c1ccc(/C=c2\s/c(=C(/C#N)C(=O)C(C)(C)C)n(Cc3ccco3)c2=O)cc1 | 145 (active)
CCCCC(NS(=O)(=O)c1ccc(C)cc1)C(=O)Oc1ccc2c3c(c(=O)oc2c1)CCC3 (stereo unspecified) | 11
NC(=O)Cc1ccc2sc(-c3ccccc3)nc2c1 | 4
O=C(/C=C/c1cn(-c2ccccc2)nc1-c1ccc2c(c1)OCCO2)NCCCN1CCOCC1 | 15
CCOC(=O)Cc1csc(NC(NC(=O)OCC)(C(F)(F)F)C(F)(F)F)n1 | 269 (active)
O=C(NCCCN1CCOCC1)c1ccc(N2CCCC2)c([N+](=O)[O-])c1 | 15
Cc1ccc(C(=O)O)cc1NC(=O)c1ccc(Cn2nc(C)c(Cl)c2C)o1 | 15
CCOC(=O)CNC(=O)CSc1nnnn1-c1cc(C)ccc1C | 33
CCOc1ccc(Br)cc1S(=O)(=O)N1CCC(C(=O)O)CC1 | 10
Cc1ccc(Cl)cc1NC(=O)C1CCN(S(C)(=O)=O)CC1 | 13
OCC(CO)(CO)NCc1ccc(-c2ccccc2)cc1 | 236 (active)
Cc1ccc(C)c(-n2ccnc2SCC(N)=O)c1 | 20
O=C1N/C(=C/c2cccs2)C(=O)N1Cc1ccc(F)cc1 | 18
COCCSc1nnc(NC(=O)c2cc(OC)c(OC)cc2[N+](=O)[O-])s1 | 21
COc1ccc(C)cc1S(=O)(=O)N(CC(=O)Nc1cccc([N+](=O)[O-])c1)c1ccc(C)cc1 | 11
Cc1cc(C)nc(NNC2=CC(=O)CC(C)(C)C2)n1 | 16
COC(=O)C1=C(C)N(C)C(C)=C(C(=O)OC)C1c1cccc(Br)c1 | 266 (active)

SMILES | fluorescence (KMESF)
CCCCC(O)(CCCC)C(=O)NN(C(=O)CCl)c1ccccc1 | 9
CC/C(Cc1ccccc1)=N/NC(=O)CCn1nnc2ccccc21 | 12
CCCCN1C(=S)NC[C@@H]1C(C)CC (stereo partly specified) | 20
O=C(COc1ccc(NC(=O)c2ccccc2[N+](=O)[O-])cc1)c1ccc(F)cc1 | 23
O=C(COC(=O)CCCSc1nc2ccccc2[nH]1)Nc1ccc(Oc2ccccc2)cc1 | 11
CCOC(=O)CSc1nc2c(sc(=S)n2CCc2ccccc2)c(=O)n1Cc1ccco1 | 11
Cc1ccc(S(=O)(=O)NCCC(c2ccccc2)c2ccccc2)cc1C(=O)O | 12
Cc1ccc2nc3n(c(=O)c2c1)CCC3 | 45
COc1cccc(NC(=O)COC(=O)CCOc2ccccc2OC)c1 | 10
COC(=O)C1NN=C(C(=O)c2ccc(Br)cc2)C1c1cccc(Br)c1 (stereo unspecified) | 10
COc1cc(OC)c(C(=O)N2CCCC2)cc1OC | 10
CCOc1ccc(S(=O)(=O)N/N=C(\C)c2ccc(Cl)c(Cl)c2Cl)cc1 | 18
Cc1cccc2c(=O)n3c(nc12)CCCCC3 | 267 (active)
COc1cccc(Cn2cnc3c([N+](=O)[O-])c(C)c(C)cc32)c1 | 19
Cc1ccc2c(Cl)c(C(=O)Nc3nn[nH]n3)sc2c1 | 15
COc1ccc(C(=O)NNc2cc(C)nc(NNC(=O)c3ccc(OC)cc3)n2)cc1 | 11
CSCC(=O)N1CCCC(C(=O)c2cc(F)ccc2F)C1 (stereo unspecified) | 11
Cc1cc([N+](=O)[O-])ccc1NC(=O)C1CCCO1 (stereo unspecified) | 8
O=C(NCc1cccs1)C(=O)NCC1OCCCN1S(=O)(=O)c1ccc(F)cc1 (stereo unspecified) | 10
Cc1ccc(-c2cc(C(=O)N/N=C/C=C/c3ccccc3)n[nH]2)o1 | 7
Cc1scc(C(=O)NNC(=S)NCC(C)C)c1C | 5
